Screening data (PubChem)
Shown are actives, neighbours in structure and some others; about 3.4% of the full set was active somewhere.
SIRT5 inh: sirtuin-5 (human) deacylase inhibition; 1.1% of 330,000 active; inhibition, % at 15 µM; Q9NXA8; Purified SirT5, succinyl-peptide AMC, trypsin-coupled fluorescence; in the data active = inhibition above about 15%
Target sequence (Q9NXA8 whole entry, looked up): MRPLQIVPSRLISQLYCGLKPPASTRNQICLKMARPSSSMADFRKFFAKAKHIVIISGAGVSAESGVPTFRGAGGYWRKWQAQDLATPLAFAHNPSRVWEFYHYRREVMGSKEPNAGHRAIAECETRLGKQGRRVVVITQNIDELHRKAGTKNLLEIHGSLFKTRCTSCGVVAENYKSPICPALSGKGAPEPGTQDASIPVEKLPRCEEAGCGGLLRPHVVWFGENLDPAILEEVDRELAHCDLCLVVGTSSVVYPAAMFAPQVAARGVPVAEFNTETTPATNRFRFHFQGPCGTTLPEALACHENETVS
Ecoli rRNA inh: selective bacterial rRNA inhibition in E. coli; E. coli WT GFP vs humanized-ribosome RFP mutants, fluorescence, 24 h; stronger effect = lower value; DMSO median 0, no signal -100; AID 720706; GFP signal change (wild-type ribosome), % (no concentration beside the values); 1.6% of 350,000 active;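 active = significant combined selectivity score with lowered wild-type GFP, culture density cut under 30%, mutant RFP and density less affected; inactive = any of these conditions unmet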
PAX8 reporter: lowers PAX8-driven luciferase in RMG-I cells. inhibition, % at 12.6 µM. 1.2% of 360,000 active. RMG-I TPO-luciferase reporter, SteadyGlo, 24 h;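 active = mean replicate inhibition at least 60% with every replicate also reaching 60%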;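 note: luciferase light reporting Pax8 driven TPO promoter activity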
LGR2 antag: Drosophila LGR2 receptor signaling inhibition. inhibition, % at 9.99 µM. HEK293 LGR2, CRE-luciferase, bursicon-stimulated, 4 h. 0.35% of 380,000 active;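 active = drop in luminescence signal, shown as inhibition above about 50% in the replicate tests, limit read from the data, passing the limit was not always enough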;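 note: agonist challenge used bursicon conditioned medium at about half maximal strength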
EWS-Fli inh: EWS/Fli transcriptional activity inhibition; A673 NR0B1-luciferase reporter, viability-normalised; inhibition, % at 12.6 µM; 0.67% of 350,000 active; AID 651661;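 active = mean inhibition of at least 50% after viability correction, with every replicate also passing that limit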;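 note: firefly luciferase signal divided by Alamar Blue viability fluorescence both relative to DMSO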
PGC1a acetyl inh: modulators of PGC1a acetylation | U2OS PGC1a acetylation, AlphaScreen anti-acetyl-lysine; with virally co-expressed GCN5 acetyltransferase | inhibition, % at 15.6 µM | 0.17% of 350,000 active;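 active = every replicate shows inhibition of at least 40%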
Hits are given with their value; – = inactive; ? = inconclusive; · = no result shown; + = active, no number.

SMILES	SIRT5 inh	Ecoli rRNA inh	PAX8 reporter	LGR2 antag	EWS-Fli inh	PGC1a acetyl inh
CC(C)c1ccc2c(c1)C(N1CCNCC1)Cc1ccc(F)cc1S2 (stereo not drawn)	–	–	–	103.6	–	·
O=C(NC(=S)N1CCCCC1)c1csc([N+](=O)[O-])c1	–	-23	–	–	–	–
CC(C)NC(=O)Nc1ccc2c(c1)C(=O)N(C)C[C@@H](C)[C@@H](CN(C)C)O2	·	–	·	·	·	·
C[C@@H]1CCCn2cc(nn2)COCCNC1=O	·	–	·	·	·	·
C/C(=N\NC(=O)c1c[nH]c2ccccc12)c1ccccn1	–	–	–	–	–	–
COc1ccc2c3c(n(C)c2c1)[C@@H](CO)N(Cc1nccs1)CC31CN(C(C)=O)C1	·	–	·	–	–	–
C[C@@H]1CCCCO[C@@H](CN(C)S(=O)(=O)c2ccc(Cl)cc2)[C@H](C)CN([C@H](C)CO)C(=O)c2cc(NS(=O)(=O)c3ccc(F)cc3)ccc2O1	–	–	80.7	–	–	–
CC1=C(C(=O)OCc2ccccc2)C(c2cccnc2)n2ncnc2N1 (stereo not drawn)	·	·	·	·	·	–
Cc1ccc(S(=O)(=O)Nc2ccc3c(c2)C(=O)N([C@@H](C)CO)C[C@@H](C)[C@@H](CN(C)C)OCCCC[C@H](C)O3)cc1	–	–	87	–	–	–
C[C@@H]1CCCCO[C@H](CN(C)C(=O)Nc2ccc(C(F)(F)F)cc2)[C@H](C)CN([C@H](C)CO)C(=O)c2cc(NS(=O)(=O)c3ccc(Cl)cc3)ccc2O1	–	–	–	–	–	–
C[C@@H]1CN([C@@H](C)CO)C(=O)c2cc(NC(=O)Nc3ccc(C(F)(F)F)cc3)ccc2O[C@@H](C)CCCCO[C@H]1CN(C)Cc1ccc2c(c1)OCO2	–	–	83	–	–	–
COc1ccc(CN2C[C@@H](C)[C@H](OC)CN(C)C(=O)c3cc(NC(=O)c4nc5ccccc5s4)ccc3OC[C@H]2C)cc1	·	–	–	–	–	–
Cc1cc(-c2ccc(Br)cc2)n[nH]1	15.6	–	–	–	–	–
COc1ccc2c3c([nH]c2c1)[C@H](CO)N(C(=O)Nc1ccc(F)cc1)CC31CCN(Cc2cc(F)ccc2F)CC1	–	–	·	–	–	–
C[C@H]1CCCCO[C@@H](CN(C)S(=O)(=O)c2ccccc2)[C@@H](C)CN([C@@H](C)CO)C(=O)c2cc(NC(=O)Nc3ccc(C(F)(F)F)cc3)ccc2O1	–	–	76	–	–	–
CCCC(=O)Nc1ccc2c(c1)OC[C@@H](C)N(C(=O)c1ccncc1)C[C@@H](C)[C@H](OC)CN(C)C2=O	–	–	–	–	–	–
C[C@@H]1CN([C@H](C)CO)S(=O)(=O)c2ccc(-c3ccc(C(=O)N(C)C)cc3)cc2O[C@H]1CN(C)C(=O)Nc1ccccc1F	–	–	–	–	–	–
COc1ccc(S(=O)(=O)Nc2ccc3c(c2)C(=O)N([C@@H](C)CO)C[C@@H](C)[C@H](CN(C)S(=O)(=O)c2ccc(Cl)cc2)OCCCC[C@@H](C)O3)cc1	16	–	–	–	–	–
CCN1C(=O)C(CC(=O)Nc2ccc(OC)cc2)N(Cc2ccco2)C1=S (stereo not drawn)	·	·	–	–	·	–
CO[C@H]1CN(C)C(=O)c2ccc(NS(C)(=O)=O)cc2OC[C@H](C)N(Cc2ccccc2)C[C@@H]1C	–	–	·	–	–	–
C[C@H](CO)N1C[C@H](C)[C@@H](CN(C)C(=O)Nc2ccc(-c3cccs3)cc2)OCc2cnnn2CCCC1=O	–	–	–	–	–	?
CS(=O)(=O)N1[C@@H]2CN(CC(F)(F)F)C[C@H]1C2c1ccccc1 (stereo partly drawn)	·	–	·	·	·	·
CCOc1ccc(/C=N/NC(=O)c2cc(-c3cccn3C)n[nH]2)cc1	–	-26.1	–	–	–	–
Cc1ccc(-c2cc(C(=O)N/N=C/C(Br)=C/c3ccccc3)n[nH]2)o1	–	–	74	–	–	–
Cc1cc(C)n(CC(=O)N/N=C/c2c[nH]c3ccccc23)n1	–	–	–	–	–	·
SMILES	SIRT5 inh	Ecoli rRNA inh	PAX8 reporter	LGR2 antag	EWS-Fli inh	PGC1a acetyl inh
CO[C@@H]1CN(C)C(=O)c2cc(NC(=O)C3CC3)ccc2OC[C@@H](C)N(C(=O)C2CCCCC2)C[C@H]1C	–	–	·	–	–	–
CCNC(=O)C[C@@H]1C=C[C@@H](NC(=O)NC2CCCCC2)[C@H](CO)O1	–	–	–	–	–	–
O=C(CSc1cccc2cccnc12)N/N=C/c1ccc(O)cc1	–	-14	–	–	–	–
C[C@H]1CC=CC[C@H](c2ccccc2)NC(=O)[C@@H](Cc2ccccc2)N(C)C(=O)c2ccccc2O1 (mixture of isomers)	·	–	·	·	·	·
C[C@@H]1CN([C@@H](C)CO)C(=O)CCCn2nncc2CO[C@H]1CN(C)C(=O)Nc1ccc(-c2cccs2)cc1	–	–	84	–	–	–
CN(C)CCN(Cc1cccs1)S(=O)(=O)c1csc(C(N)=O)c1	32.7	–	–	–	·	–
Cc1ccc(N(C(=O)c2csnn2)C(C(=O)NC2CCCCC2)c2ccco2)cc1 (stereo not drawn)	79	–	–	–	–	·
C[C@H](CO)N1C[C@H](C)[C@H](CN(C)Cc2ccc3c(c2)OCO3)OCCCC[C@H](C)Oc2ccc(NC(=O)Nc3ccc(C(F)(F)F)cc3)cc2C1=O	–	–	108	–	76	–
COC(=O)/C(=C\Nc1cccc(Cl)c1C)c1ncc(C(F)(F)F)cc1Cl	·	·	·	·	·	41
Oc1c(C=C2N=c3ccccc3=N2)sc(=S)n1-c1ccccc1	–	–	–	–	–	–
CN1CCN(C2Cc3ccc(F)cc3Sc3cc(F)c(Cl)cc32)CC1 (stereo not drawn)	–	-42.5	–	–	–	–
Fc1ccc(-n2nnc(-c3cnc4ccccc4c3)n2)cc1	–	–	–	79	–	–
COc1ccc(-n2nc(C(=O)O)cc2-c2ccccc2)cc1	17.6	–	–	–	–	·
CCCCCCCNC(=O)C1(CC2CC(c3cccc(Br)c3)=NO2)CCN(C(=O)CCCCCBr)CC1 (stereo not drawn)	·	-20	–	–	–	–
CCCNC(=O)C[C@@H]1CC[C@@H]2[C@@H](COc3ccc(NC(=O)c4ccc(C(F)(F)F)cc4)cc3C(=O)N2C)O1	·	–	–	–	–	–
COc1ccc(C=C2CS(=O)(=O)CC(=Cc3ccc(OC)cc3)C2=O)cc1	·	–	77	+	60	·
C[C@H]1CN([C@@H](C)CO)S(=O)(=O)c2ccc(/C=C/c3ccccc3)cc2O[C@@H]1CN(C)C(=O)Nc1cc(F)ccc1F	·	–	–	–	–	–
CCN1CCN(C(=O)c2c(-c3c(F)cccc3Cl)noc2C)CC1	·	·	–	·	·	–
